Screening results from PubChem BioAssay.
Sampled rows, rich in hits. Any-hit rate of the full collection: about 1.3%.
SRC3 inh = inhibits human SRC3 coactivator | 360,000 tested, 0.17% active | Q9Y6Q9 | inhibition, % at 3.6 µM | HEK293 GAL4-SRC3 luciferase reporter, luminescence | AID 588352;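 active means inhibition above a per-campaign cutoff, the mean of all compounds plus 3 SD, cut at about 60% in these data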;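 further: 0% = DMSO-treated cells and 100% = gossypol-treated cells at 36 µM; higher means less SRC3-driven luciferase light from the GAL4 reporter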
NR2F2 inh = NR2F2 (human) inhibition, primary screen. P24468. HEK293T NGFI-A luciferase reporter, luminescence. inhibition, % at 8.6 µM. 370,000 tested, 0.7% active;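 active means inhibition above a per-plate cutoff, mean inhibition of test wells between control levels plus 3 SD, cut at about 38% in these data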;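 further: cells cotransfected with COUP-TFII expression vector driving the NGFI-A reporter; 0% = median of COUP-TF2 test wells and 100% = reporter-only cells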
NCOA2 inhibitor = human SRC2 (NCOA2) inhibition. Q15596. HEK293 GAL4-SRC2 luciferase reporter, luminescence. inhibition, % at 9 µM. 370,000 tested, 0.17% active. AID 651957;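 active means inhibition above the mean inhibition of all tested compounds plus 3 SD, set per campaign, cut at about 52% in these data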;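 further: 0% = DMSO treated cells and 100% = cells given Gossypol at 36 µM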
Gli-Sufu block = Gli-Sufu pathway antagonism; inhibition, % at 5 µM; 340,000 tested, 0.74% active; Sufu-KO-LIGHT fibroblasts, Gli luciferase reporter luminescence;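 active means inhibition above about 55%, limit read from the data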;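 further: 0% = DMSO-treated cells and 100% = wells with medium but no cells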
NR5A2 inv ag = NR5A2 inverse agonism in reporter assay; O00482; HEK293T StAR-luciferase reporter, LRH-1 transfected, 24 h; inhibition, % at 3.6 µM; 360,000 tested, 0.13% active; AID 602396;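 active means inhibition above the mean inhibition of all tested compounds plus 3 SD, cut at about 73% in these data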;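 further: 0% = DMSO wells and 100% = reporter-only cells lacking LRH-1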
SRC1 inh = human NCOA1 inhibition | AID 588354 | inhibition, % at 3.6 µM | HEK293 GAL4-SRC1 luciferase reporter, luminescence | Q15788 | 360,000 tested, 0.12% active;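 active means inhibition above the campaign mean plus 3 SD, with each screening campaign given its own cutoff, cut at about 60% in these data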;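 further: 0% = DMSO treated cells and 100% = gossypol at 36 µM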
Gal4-VP16 ctr = inhibits VP16 reporter, flagging COUP-TFII antagonist hits; shares compounds with NR2F2 inh; inhibition, % at 8.5 µM; 2,500 tested, 25% active; HEK293 Gal4-VP16 luciferase reporter, luminescence; AID 687007; in the data active means inhibition above about 13%
COUP-TFII conf = confirmation of human COUP-TFII (NR2F2) inhibitors | inhibition, % at 8.5 µM | 2,500 tested, 45% active | AID 687008 | shares compounds with NR2F2 inh | HEK293 NGFI-A luciferase reporter, luminescence;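 active means mean inhibition over three repeats above a set limit taken from the earlier primary screen, cut at about 38% in these data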;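 further: 100% = cells given the luciferase reporter alone without the COUP-TF2 vector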
Numbers without * were called inactive.

How did Cc1cc(C2=NNC(=NC3CC3)SC2)c(C)n1-c1ccccc1 do in these assays?
SRC3 inh: 86*; NR2F2 inh: 52*; NCOA2 inhibitor: 80*; Gli-Sufu block: 91*; NR5A2 inv ag: 77*; SRC1 inh: 84*; Gal4-VP16 ctr: 71*; COUP-TFII conf: 106*

How did CCN(c1ccccc1)S(=O)(=O)c1cc(C(=O)Nc2ccc(Br)cc2)ccc1F do in these assays?
SRC3 inh: 27; NR2F2 inh: 65*; NCOA2 inhibitor: 24; Gli-Sufu block: 7; NR5A2 inv ag: 31; SRC1 inh: 31; Gal4-VP16 ctr: -5; COUP-TFII conf: 41*

What do the screens show for `CC1CCCCN1S(=O)(=O)c1cccc2nonc12` (stereo not drawn)?
SRC3 inh: -9; NR2F2 inh: 10; NCOA2 inhibitor: -31; Gli-Sufu block: 2; NR5A2 inv ag: 3; SRC1 inh: 3

Results for Cc1cc(N2CCN(S(=O)(=O)c3ccc(Br)cc3)CC2)n2ncnc2n1 ?
SRC3 inh: 16; NR2F2 inh: -5; NCOA2 inhibitor: -26; Gli-Sufu block: 6; NR5A2 inv ag: -7; SRC1 inh: 8

How did CCc1ccc(CCNC(=O)OCCCN2CCC3(CCC(c4ccccc4)CC3)C2=O)cc1 (stereo not drawn) do in these assays?
NR2F2 inh: 41*; NCOA2 inhibitor: 34; Gal4-VP16 ctr: -7; COUP-TFII conf: 7

What do the screens show for `c1ccc(OC2CCN(c3ncnc4sccc34)CC2)cc1`?
NR2F2 inh: 64*; Gal4-VP16 ctr: -8; COUP-TFII conf: 49*

How did COCCn1c(C)cc(C2=NNC(=Nc3ccc(Cl)cc3Cl)SC2)c1C do in these assays?
SRC3 inh: 4; NR2F2 inh: -5; NCOA2 inhibitor: 11; Gli-Sufu block: -3; NR5A2 inv ag: 12; SRC1 inh: -8

What do the screens show for `C=CCCC1CN(Cc2ccc(OC)cc2)S(=O)(=O)c2c(Oc3cc(C)c(C)c(C)c3)cccc2O1` (stereo not drawn)?
NR2F2 inh: -8; NCOA2 inhibitor: 19

How did Fc1ccc2nc(-c3ccc(CN4CCC5(CC4)CNc4ccccc45)cc3)c(-c3ccccc3)nc2c1 do in these assays?
NR2F2 inh: 0; NCOA2 inhibitor: -10

Results for Cc1cc(=O)[nH]c(N/N=C/c2ccccn2)n1 ?
SRC3 inh: 5; NR2F2 inh: -35; NCOA2 inhibitor: 26; Gli-Sufu block: 46; NR5A2 inv ag: 37; SRC1 inh: 10

What do the screens show for `O=C(O)CSCCn1cccn1`?
SRC3 inh: -4; NR2F2 inh: 5; NCOA2 inhibitor: 9; Gli-Sufu block: 2; NR5A2 inv ag: 5; SRC1 inh: 7

What do the screens show for `CCCCCCCCn1c2c(c(=N)c3ccccc31)CCC2`?
SRC3 inh: 78*; NR2F2 inh: 90*; NCOA2 inhibitor: 20; Gli-Sufu block: 91*; NR5A2 inv ag: 84*; SRC1 inh: 24; Gal4-VP16 ctr: 13*; COUP-TFII conf: 73*

Results for Cc1scc(C(=O)N/N=C/c2ccc([N+](=O)[O-])o2)c1C ?
SRC3 inh: -1; NR2F2 inh: 50*; NCOA2 inhibitor: 71*; NR5A2 inv ag: 49; SRC1 inh: 14; Gal4-VP16 ctr: 57*; COUP-TFII conf: 59*

What do the screens show for `CCCCCn1c2c(c(=N)c3ccccc31)CCC2`?
SRC3 inh: 50; NR2F2 inh: 66*; NCOA2 inhibitor: 25; Gli-Sufu block: 84*; NR5A2 inv ag: 61; SRC1 inh: 34; Gal4-VP16 ctr: 14*; COUP-TFII conf: 54*
